Results from PubChem BioAssay AID492998 (Southern Research Specialized Biocontainment Screening …, 2010).
Hit rate of the full screen: of about 2,300 compounds, about 550 (24%) were called active. No rule for the calls is given here. The list is a sample of the results. Results with a measured potency or affinity are listed apart.

assay: Vero E6 cell cytotoxicity, dose response, cytotoxicity control for non-replicating M. tuberculosis project, secondary assay (AID 492998); conditions: series mostly up to 20 µM

Compound | outcome
CCOC(=O)CC(NS(=O)(=O)Cc1ccccc1)c1ccc(C)cc1 (stereo not drawn) | inactive
CCOC(=O)COn1c2c(c3c4no[n+]([O-])c4ccc31)CCCC2 | inactive
COC(=O)c1ccccc1NC(=O)C1CC(c2ccc(F)cc2)=NO1 (stereo not drawn) | inactive
COc1cc(/C=C2/C(=O)NN(c3cccc(C)c3)C2=O)ccc1OC(=O)c1ccco1 | inactive
O=C(Oc1cccc2cccnc12)c1cccc(-n2cnnn2)c1 | inactive
Cc1nc2ccc(NC(=O)c3ccc([N+](=O)[O-])cc3[N+](=O)[O-])cc2s1 | inactive
CCN(CC)CCNC(=O)c1[nH]c2ccc(OCc3ccccc3)cc2c1C | inactive
CSc1ccccc1NC(=O)c1cc(C(C)C)on1 | inactive
O=C(COc1ccc(-c2ccccc2)cc1)Nc1cccnc1 | inactive
O=C(OCC(=O)N1CCCCC1)c1cc2ccccc2cc1O | inactive
CCOC(=O)c1cc2cc3ccccc3cc2oc1=O | inactive
CCOC(=O)COc1ccc(C(=O)c2ccccc2)c(O)c1 | inactive
Cc1ccn2nc(S(=O)(=O)Nc3c(F)cccc3F)nc2n1 | inactive
CN(C)CC/C=C1\c2cc(Cl)ccc2Sc2cc(F)c(F)cc21 | inactive
Nc1nc2ccccc2n1C(=O)c1ccc(F)cc1 | inactive
CCn1cc(/C=N\NC(=O)c2ccc(F)cc2)cn1 | inactive
Cn1c(NC(=O)c2ccccc2)nc2ccccc21 | inactive
COc1ccc(C(=O)Nc2ccccc2C(=O)N/N=C/c2ccco2)cc1 | inactive
Cc1nc2ccc(NC(=O)COc3cccc(F)c3)cc2s1 | inactive
O=C(COC(=O)c1cccc([N+](=O)[O-])c1)NCc1cccs1 | inactive
COc1ccc(CN2CCC(C(=O)Nc3ccc(Oc4cccnc4)cc3)CC2)c(C)c1C | inactive
CSCCOC(=O)COc1ccc(/C=N/NC(=O)c2c(Cl)cnn2C)cc1 | inactive
O=C(COc1ccc(Br)cc1)N/N=C1/SCC(=O)N1Cc1ccco1 | inactive
O=C(C/C=N\OCc1ccc([N+](=O)[O-])cc1)Nc1ccc(Br)cc1 | inactive

Compound | outcome
COc1ccccc1CCNC(=O)c1ccc(C)o1 | inactive
NC1=NC[C@H](Cc2ccc(O)cc2)N1CCc1cccc2ccccc12 | inactive
Cc1ccc(NCCC(=O)c2cccs2)cc1 | inactive
CCCCCCCC(=O)N/N=C(/C)c1c(O)cc(C)oc1=O | inactive
CCc1ccc(/C=N/NC(=O)c2ccccn2)cc1 | inactive
Cc1ccc(-c2noc(CCCC(=O)Nc3cccnc3)n2)cc1 | inactive
CCCCCCCC(=O)NNC(=O)c1ccc(F)cc1 | inactive
O=C(N/N=C/C=C/c1ccccc1)c1ccccn1 | inactive
CCCc1cc(C(=O)Nc2ccccc2SC)no1 | inactive
COC(=O)CCCC(=O)N1CCCC(C(=O)c2ccc(-c3ccccc3)cc2)C1 (stereo not drawn) | inactive
CSc1nnc(Cc2ccc3c(c2)OCO3)o1 | inactive
COc1cccc(/C=N/N2C(=O)CSC2=S)c1O | inactive
O=C(OCn1nnc2ccccc2c1=O)c1cccs1 | inactive
COc1ccc2cc(C(=O)C3CCCN(Cc4cccc(C)n4)C3)ccc2c1 (stereo not drawn) | inactive
S=c1c2c(nc3nc[nH]n13)CCC2 | inactive
CC1(C)CC(=O)C2=C(C1)OC(N)=C(C#N)C2C#Cc1ccccc1 (stereo not drawn) | inactive
Cc1ccc(NC(=O)C(=O)NNC(=O)c2ccccc2C)cc1Cl | inactive
O=C(NC1CCOc2ccccc21)c1ccc(Cl)nc1 (stereo not drawn) | inactive
CCOC(=O)COc1ccc(C(=O)Nc2cccc(Cl)c2C)cc1 | inactive
CCOC(=O)C(=CNNc1cccc(Cl)c1)C(=O)OCC | inactive
Cc1cc(OCCOCCNCc2ccccc2)ccc1C(C)C | inactive
O=C(OCC#CCSc1nc2ccccc2o1)c1ccco1 | inactive
COc1ccc(O)c(C(=O)CC(=O)c2ccc(F)cc2)c1 | inactive
C/C(=N\O)c1cc(Cl)ccc1O | inactive

Compound | outcome
O=C(Nc1ccccc1N1CCCC1)c1cccc(F)c1 | inactive
O=C(CCNc1cccc(F)c1)c1cccc([N+](=O)[O-])c1 | inactive
CC12CC3CC(C)(C1)CC(C(=O)N1CCCC1)(C3)C2 | inactive
CSc1ccc(CNc2ncc(-c3cccc([N+](=O)[O-])c3)n2C)cc1 | inactive
COc1cccc(NC(=O)COC(=O)Cc2ccc(Br)cc2)c1 | inactive
CC(C)(C)NCC1(CO)SC(N)=NC1=O (stereo not drawn) | inactive
Cc1cc(C)nc(SC2CC(=O)N(c3ccc(C)c(C)c3)C2=O)n1 (stereo not drawn) | inactive
O=C(OCn1nnc2ccccc2c1=O)C1CCCCC1 | inactive
Cc1ccc2nc(C)c3c(c2c1)COC3 | inactive
O=C(COc1ccccc1)NC1CCCCC1 | inactive
Cc1cc2cc(CNC(=O)COc3ccccc3)ccc2n1C | inactive
CC1CC(C)CN(CCOCCSc2ccc(Cl)cc2)C1 (stereo not drawn) | inactive
COc1ccc(Cl)cc1N=Cc1c(O)c2ccccc2oc1=O | inactive
O=C(COC(=O)c1cc(Br)ccc1Cl)NC1CCCC1 | inactive
COC(=O)COc1ccc(S(=O)(=O)N2CCN(c3ccccc3F)CC2)cc1 | inactive
O=C1/C(=C\c2ccco2)SC(=S)N1c1ccc(O)cc1 | inactive
Cc1ccccc1OCCC(=O)OCC(=O)NNC(=O)c1cccs1 | inactive
CCSc1ncc(/C=N/Nc2ccc(Cl)cc2)n1C | inactive
O=C(COC(=O)CCc1c[nH]c2ccccc12)Nc1ccc([N+](=O)[O-])cc1 | inactive
CCCCOC(=O)C1CCCC(C(=O)OCCCC)N1 (stereo not drawn) | inactive
O=C(COc1ccc2c(c1)CCC2)Nc1ccccn1 | inactive
O=C1NC(=O)N(Cc2ccc(F)cc2)C(=O)/C1=C\c1ccc([N+](=O)[O-])s1 | inactive
O=C1NC(=O)N(Cc2ccco2)C(=O)/C1=C\c1cccn1CCOc1ccc(Cl)cc1 | inactive
OC(CNCCc1ccc(C(F)(F)F)cc1)COc1cccc2ccccc12 (stereo not drawn) | inactive

Compound | outcome
O=C(COC(=O)c1cc(Cl)ccc1O)c1ccc2c(c1)OCO2 | inactive
O=C1CC(Sc2ncccn2)C(=O)N1c1ccccc1C(F)(F)F (stereo not drawn) | inactive
CCOC(=O)c1c(NC(=O)C2COc3ccccc3O2)sc2c1CC(C)(C)NC2(C)C (stereo not drawn) | inactive
CCOC(=O)CCS(=O)(=O)c1nc(-c2ccccc2)cc(C(F)(F)F)n1 | inactive
COc1ccc(NC(=O)Nc2ccc(O)c3ccccc23)cc1 | inactive
CCOc1ccc2ccccc2c1/C=N/NC(=O)c1ccncc1 | inactive
Cc1ccc(S(=O)(=O)/N=C(\CCl)N2CCOCC2)cc1 | inactive
Cc1cc(CN(C)C)c(O)c(C2(C)CCCCC2)c1 | inactive
CCCCNC(=O)N1CCc2ccccc2C1 | inactive
CCOc1ccccc1OC(=O)c1cc2ccccc2oc1=O | inactive
Cc1ccc(NC(=O)C2CC2c2ccccc2)cc1 (stereo not drawn) | inactive
CN(/N=C/c1ccc([N+](=O)[O-])o1)c1ccccc1 | inactive
O=c1oc(-c2ccccc2[N+](=O)[O-])nc2ccccc12 | inactive
COc1ccc(OC)c(N2C(=O)NC(=O)/C(=C/c3ccc([N+](=O)[O-])s3)C2=O)c1 | inactive
CCC(=O)N1CCN(c2cc3c(cc2F)c(=O)c(C(=O)O)cn3CC)CC1 | inactive
O=C(COC(=O)c1ccccn1)Nc1cccc(Cl)c1Cl | inactive
CCOC(=O)C1CCCN(Cc2nc(Cc3ccccc3Cl)no2)C1 (stereo not drawn) | inactive
Cc1cc(Br)ccc1OCCCCN1CCC(C)CC1 | inactive
CCCCCOc1ccc(CSC2=NCCN2)cc1[N+](=O)[O-] | inactive
CCc1ccc(C(C)NC(=O)C2CCCO2)cc1 (stereo not drawn) | inactive
Cc1ccc(-c2ccc(/C=N/NC(=O)CN3CCOCC3)o2)cc1[N+](=O)[O-] | inactive
COc1cccc(NC(=O)c2ccc(Cn3cc([N+](=O)[O-])cn3)o2)c1 | inactive
CCS(=O)(=O)c1ncc(Cl)c(C(=O)Nc2ccc(S(=O)(=O)N3CCC(C)CC3)cc2)n1 | inactive
CC1CCN(S(=O)(=O)c2cccc(C(=O)Oc3ccc([N+](=O)[O-])cc3)c2)CC1 | inactive

Compound | outcome
O=C(Nc1ccc(S(=O)(=O)N2CCOCC2)cc1)c1ccc([N+](=O)[O-])s1 | inactive
CCN1CCN(Cc2cc(C(C)(C)C)c(O)c(C(C)(C)C)c2)CC1 | inactive
O=C(N/N=C/c1ccc(OC(=O)c2cccs2)cc1)c1ccccn1 | inactive
COc1cc(C2C3=C(CC(C)(C)CC3=O)OC(N)=C2[N+](=O)[O-])ccc1O (stereo not drawn) | inactive
CC(C)CCNCC(O)CON=C1c2ccccc2-c2ccccc21 (stereo not drawn) | inactive
O=C(O)c1ccc(NS(=O)(=O)/C=C/c2ccccc2)cc1O | inactive
O=C(N/N=C/c1ccc(Br)s1)c1ccccc1[N+](=O)[O-] | inactive
CCCOC(=O)c1ccc(NC(=O)Cc2cccs2)cc1 | inactive
CCOc1ccc(NC(=O)CCC(=O)N/N=C/c2ccc([N+](=O)[O-])s2)cc1 | inactive
O=C(NNc1ccc([N+](=O)[O-])cc1)c1ccccc1Cl | inactive
CCOC(=O)N/N=C\c1ccc([N+](=O)[O-])s1 | inactive
Cc1cccc(NCc2ccc([N+](=O)[O-])s2)c1 | inactive
Cc1ccc(C2=N/C(=C\c3cccnc3)C(=O)O2)cc1 | inactive
CCOC(=O)c1cc(COc2cc(Cl)cc(Cl)c2)on1 | inactive
O=C(c1cc2ccccc2o1)c1nc2c(n1O)CCCCC2 | inactive
Nc1cccn2c(-c3ccc(Cl)cc3)cnc12 | inactive
CC1(C(=O)OCC(=O)Nc2nnc(-c3ccccc3)o2)CC1(Cl)Cl (stereo not drawn) | inactive
CCOC(=O)C1CCCc2c1[nH]c1c(C(N)=O)cccc21 (stereo not drawn) | inactive
Cc1ccc(Oc2c(C(N)=O)cc([N+](=O)[O-])cc2[N+](=O)[O-])cc1 | inactive
COc1cc(/C=C/c2ccc3c([N+](=O)[O-])cccc3n2)ccc1OCC(=O)O | inactive
CCC1CCc2sc(C(=O)NNC(=O)c3ccncc3)cc2C1 (stereo not drawn) | inactive
CN(CCS(=O)(=O)c1ccc(Cl)cc1)Cc1cccnc1 | inactive
